Source: PubChem BioAssay
miR-21 reporter – qHTS Assay for Modulators of miRNAs and/orActivators of miR-21; HeLa miR-21 FLuc reporter, luciferase, 48 h; Potency, µM (highest dose often 38.3 µM), without a hit: at the top dose activity change, positive = activation, usual class: activators; 340,000 tested, under 10 active;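 note: % of control where 0% means no effect; miR-21 action dims this reporter so a rising signal means less miR-21 action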
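HeLa cells endogenously expressing miR-21, stably carrying CMV-driven firefly luciferase with a downstream miR-21 binding site, 2000 cells/well. Titrations up to approximately 40 uM, 48 hours; luciferase luminescence read.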
A549 tox – Nrf2 qHTS screen for inhibitors: counterscreen for cytotoxicity | Potency, µM (series often up to 46 µM), without a hit: at the top dose activity change, negative = cytotoxicity, hits mostly inhibitors | A549 ARE-Fluc cells, CellTiter-Fluor viability, 18-24 h | AID 504648, 2011 | actives 0.16% (n = 390,000); note: potency is the fitted concentration of half-maximal effect; % is set by controls: 0 for no effect and ±100 for the full control effect
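A549 ARE_Fluc cells in 5% FBS OPTI-MEM were exposed to compounds in concentration-response for 18-24 h at 37 deg C. Viability was read by CellTiter-Fluor fluorescence (Ex 405/Em 525) after 30 min, before the luciferase read.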
Nrf2 ARE act – qHTS of Nrf2 Activators | AREc32 ARE-luciferase reporter (MCF7-derived line), luminescence, 24 h | Potency, µM (titrated, usually from 46.1 µM), inactives show at the top dose activation, hits mostly activators | actives 0.31% (n = 410,000); note: potency is the fitted concentration of half-maximal effect; % of control where 0% means no effect; nearly all actives have a fitted effect of over 65% in size
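Cells of the AREc32 ARE-luciferase line are plated in OPTI-MEM containing 5% FBS and left overnight at 37 deg C. Compounds are pinned in, incubation continues 24 hr, and firefly luciferase signal is then measured.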
Mito fusion yeast – qHTS Assay for Small Molecule Inhibitors of Mitochondrial Division or Activators of Mitochondrial Fusion; S. cerevisiae fusion-defective mutant growth rescue, CellTiterGlo 48 h; Potency, µM (top dose mostly 46.1 µM), for the others: at the top dose growth rescue (activation), most hits filed as activators; actives 0.23% (n = 320,000); note: potency is the fitted concentration of half-maximal effect; % of control where 0% means no effect; nearly all actives have a fitted effect of over 45% in size
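S. cerevisiae fusion-defective temperature-sensitive mutants (e.g. fzo1-1, mgm1-5) grown 48 h at 37C in YPEG (ethanol/glycerol non-fermentable) medium with 23 nl compound per well; growth rescue read as CellTiterGlo luminescence.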
Nrf2 inh – Nrf2 qHTS screen for inhibitors; AID 504444, 2011; A549 ARE-Fluc reporter, luciferase luminescence, 18-24 h; Potency, µM (doses to about 46 µM), without a hit: top-dose activity change, negative = inhibition, hits mostly inhibitors; actives 2.1% (n = 360,000); note: potency is the fitted concentration of half-maximal effect; % is set by controls: 0 for no effect and ±100 for the full control effect; nearly all actives have a fitted effect of over 60% in size
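A549 ARE_Fluc cells (5000/well, 5% FBS OPTI-MEM) pre-incubated 2 h, then treated with compounds 18-24 h at 37C/5% CO2 in concentration-response. CellTiter-Fluor viability read first; BugLite luciferase luminescence after 15 min at room temperature gives Nrf2 activity.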
* hit, by the source's call; ? = inconclusive; . = not tested or not shown; ! = repeats disagree; [ ] = another dose, or the depositor's remark. In the library only some 2.3% were active in any assay of this set; here they are far more common. Calls come from the whole dose curve; as a rule, active = well fitted curve in the direction sought with a large enough effect; inconclusive = small, poorly fitted or top-dose-only effect, or another doubt; inactive = no such curve, though single readings can be large; an effect the other way counts as inactive or inconclusive.

SMILES	miR-21 reporter	A549 tox	Nrf2 ARE act	Mito fusion yeast	Nrf2 inh
CC1=C(C)C(=O)C(N2CCOCC2)=CC1=O	0%	3%	18%	0%	-18%
COC(=O)c1sc2cccc(F)c2c1S(=O)(=O)NCc1ccccc1Cl	0%	-1%	13µM*	.	28%
O=C1NC[C@@H](c2ccccc2)OC(=O)[C@H](Cc2ccc(F)cc2)C/C=C\C[C@@H]1CC(=O)N(CCO)Cc1ccccc1	.	?	10%	.	26µM*
COc1ccc2oc(=O)cc(CN3CCN(c4ccc(F)cc4)CC3)c2c1	18%	-3%	1%	.	?
CCc1nnc(NS(=O)(=O)c2ccc(NC(=O)c3ccc([N+](=O)[O-])s3)cc2)s1	.	.	14µM*	.	.
O=C(Cc1c(F)c(F)c(F)c(F)c1F)Nc1nc(-c2ccccc2)cs1	-1%	?	5%	11µM*	?
CCOC(=O)c1ccc2[nH]c(CSc3nnc(-c4cccc(F)c4)n3C)cc(=O)c2c1	-4%	-15%	-1%	.	.
COC(=O)c1ccc(/C=C2\SC(=S)N(CCCC(=O)NCCCN3CCOCC3)C2=O)cc1	1%	?	18%	16%	?
Nc1ccc(-c2n[nH]c(=O)c3ccccc23)cc1N	-11%	0%	3%	-2%	16µM*
CCC(C)N(C(=O)CSc1nc(-c2cccs2)nc2ccccc12)C1CCS(=O)(=O)C1 (stereo not drawn)	.	?	2%	.	8.2µM*
c1ccc(Cn2nnnc2C(c2ccccc2)N2CCN(Cc3ccncc3)CC2)cc1 (stereo not drawn)	.	1%	.	.	5%
Cc1ccc(-n2c3nc(=O)[nH]c(=O)c-3cc3cc([N+](=O)[O-])ccc32)cc1C	-9%	?	3%	-1%	15µM*
Cn1c(CN2CCCCC2)nc2cc(NC(=O)c3cccc(Br)c3)ccc21	19%	-16%	-1%	-1%	1.3µM*
O=C(O)c1cc(O)c2c(c1)[C@H]([C@H]1c3cc(C(=O)O)cc(O)c3C(=O)c3c(O[C@@H]4O[C@H](CO)[C@@H](O)[C@H](O)[C@H]4O)cccc31)c1cccc(OC3O[C@H](CO)[C@@H](O)[C@H](O)[C@H]3O)c1C2=O (stereo partly drawn)	.	16µM*	-1%	-17%	?
CC(=O)Nc1ccc(-c2csc(NC(=O)Cc3cccc(F)c3)n2)cc1	17%	3%	5%	4%	21µM*
CC(C)C(NS(=O)(=O)c1c(Cl)cccc1Cl)C(=O)OCC(=O)c1c[nH]c2ccccc12 (stereo not drawn)	?	?	0%[9.22 µM]	?	23µM*
Cc1ccnc(N(C(=O)c2cccs2)C(=O)c2cccs2)c1	-44%	0%	10µM*	1%	5%
C#CC[N+](CC)(CC)CC#Cc1cccc(Cl)c1	2%	-17%	0%	1%	10µM*
OCCCNc1nc(-c2ccc(Br)cc2)nnc1-c1ccc(Cl)cc1	-10%	-1%	0%	22µM*	-22%
COc1ccc(CN(Cc2ccccc2)C(C)=O)cc1COc1ccc(NC(C)=O)cc1	.	-7%	.	.	-24%
Cc1ccc(-c2nc(-c3ccccn3)no2)cc1	?	-1%	-2%	-14%	2.1µM*
COc1ccc(Cl)cc1NC(=O)CSc1ccc(-c2sc(C)nc2C)nn1	2%	?	0%	.	.
N#Cc1ccc(CN2CCN(C(=O)c3ccc(S(=O)(=O)NCc4ccco4)cc3)CC2)cc1	.	?	11%	-1%	8.2µM*
CCC(=NNC(=O)c1ccc2c(c1)nc(C)n2CC)c1cc(F)ccc1O	.	-7%	0%	.	6.5µM*
Cc1c(C#N)c(NC(=O)CCl)n(Cc2ccc(F)cc2)c1C	?	-25%	?	2%	18µM*
SMILES	miR-21 reporter	A549 tox	Nrf2 ARE act	Mito fusion yeast	Nrf2 inh
Cc1cc(C)cc(CSCC(=O)N/N=C/c2ccc(OCC(=O)NCc3ccco3)cc2)c1	14%	-15%	4%	1%	15µM*
CN1CCN(c2ncnc3c2[nH]c2ccc(F)cc23)CC1	-9%	3%	5%	-7%	-6%
Cc1ccc(NC(=O)c2ccc(=O)[nH]n2)cc1S(=O)(=O)Nc1ccc(SC(F)F)cc1	.	-11%	4%	.	21µM*
CCCCCCCCOC(=O)C1=C(C)Nc2nnnn2C1c1cccs1 (stereo not drawn)	7%	-12%	-2%	11%	?
C=CCN=c1scc(-c2ccc3c(c2)NC(=O)CO3)n1/N=C(\C)c1ccccn1	21%	?	8%	4%	16µM*
Cc1[nH]c2ccccc2c1SCc1nnc(SCc2ccccc2)n1C	13%	3%	-1%	5%	26µM*
COc1ccc(C2/C=C\CN(C(=O)CC(C)(C)C)C(C)C(=O)N2Cc2ccc(F)cc2)cc1 (stereo not drawn)	.	-15%	.	.	1%
CCOC(=O)CSc1nc2cc3c(cc2c(=O)n1CCCCCC(=O)NCc1ccc(OC)cc1)OCO3	-3%	-2%	0%	.	.
CC(=O)c1ccc(N2CCN(C(=O)C3CCCN(S(=O)(=O)c4ccc(Br)s4)C3)CC2)cc1 (stereo not drawn)	16%	-8%	3%	.	16µM*
O=C(COC(=O)c1cccs1)Nc1ccccc1[N+](=O)[O-]	0%	6%	11µM*	-1%	4%
Cc1ccccc1NC(=S)NCCSc1ccc(Cl)cc1	6%	-21%	-1%	2%	23µM*
Cc1ccc(C2CC(=O)Nc3c2ccc2ccccc32)cc1[N+](=O)[O-] (stereo not drawn)	0%	-1%	1%	22µM*	?
Cn1c(N/N=C/c2cccs2)cc(=O)n(C)c1=O	-19%	-8%	7.9µM*	-1%	5%
COc1ccc2oc(=O)c(-c3csc(-c4ccc(Br)cc4)n3)cc2c1	-1%	0%	0%	.	.
CCOc1ccccc1NC(=O)C(CC)n1c(C(=O)OC)cc2occc21 (stereo not drawn)	10%	-6%	6%	.	-27%
O=C1N[C@@H](Cc2c[nH]c3ccccc23)COC(=O)[C@@H](Cc2ccc(F)cc2)CC/C=C/C[C@@H]1CC(=O)N(CCO)Cc1ccccc1	.	?	-1%	.	?
Cc1ccc(OCC(=O)OCc2cc(=O)n3c(C)csc3n2)cc1	-1%	6%	12%	.	?
Cc1sc2ncnc(N/N=C/c3cccc(O)c3)c2c1C	-65%	-5%	8%	1%	-4%
COc1ccc(OCc2ccc(-c3nc(C#N)c(NCc4ccc(F)cc4)o3)o2)cc1	7%	-13%	6%	.	?
COc1ccc(-n2cnc3cc(C(=O)NC4CCCCCC4)ccc32)cc1	-9%	-3%	4%	.	.
CCN1C(C(=O)c2ccccc2)=C(OC(=O)c2ccccc2OC)c2ccccc2S1(=O)=O	?	?	-2%	.	?
CC(C)(C)NC(=O)COc1ccc(CNc2ncn[nH]2)cc1	0%	1%	0%	-4%	-7%
O=[N+]([O-])c1cccnc1N1CCN(Cc2ccc3c(c2)OCO3)CC1	-10%	-1%	0%	-2%	3%
O=C(c1ccc(S(=O)(=O)NCc2ccco2)cc1)N1CCCC1	5%	1%	0%	-4%	-5%
